Shown are actives, neighbours in structure and some others; about 2.8% of the full set was active somewhere.
Pol iota inh – qHTS for Inhibitors of Polymerase Iota. Pol iota fluorescent replication assay, 10 min. Potency, µM (series often up to 115 µM), inactives show at the top dose activity, negative = inhibition, actives largely listed as inhibitors. DNA polymerase iota (Homo sapiens), Q9UNA4. 390,000 tested, 1% active; also: potency is read from the fitted curve at half-maximal effect
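Pol iota at 10 nM preincubated 15 min with compounds at room temperature; reaction started with fluorescent substrate, 50 nM final. Fluorescence read kinetically at 0 and 10 min; buffer-only wells as negative control.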
WRN helicase inh – qHTS for Inhibitors of WRN Helicase. WRN helicase unwinding, fluorescent forked duplex, kinetic. Potency, µM (doses to about 114 µM), without a hit: at the top dose activity change, negative = inhibition, most hits filed as inhibitors. 360,000 tested, 0.46% active; also: potency is read from the fitted curve at half-maximal effect; % is scaled to controls: 0 for no effect and ±100 for the full control effect; nearly all actives have a fitted effect of over 55% in size
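Kinetic red-fluorescence monitoring (525/598 nm) tracks WRN helicase activity after 100 nM fluorophore-quencher forked duplex and 2 mM ATP are added to 20 nM enzyme pretreated 15 min at room temperature with compound.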
Pol eta inh – qHTS for Inhibitors of Polymerase Eta. 390,000 tested, 1.2% active. recombinant Pol eta, fluorescent DNA replication assay. DNA polymerase eta (Homo sapiens), Q9Y253. Potency, µM (top dose mostly 114 µM), for the others: at the highest dose activity change, negative = inhibition, actives largely listed as inhibitors. AID 588591, 2011; also: potency is read from the fitted curve at half-maximal effect; % is scaled to controls: 0 for no effect and ±100 for the full control effect
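Fluorescent replication assay: 50 nM final substrate added after a 15 min room-temperature compound preincubation with 10 nM enzyme. Signal taken at 0 min and again at 10 min.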
PI5P4K alpha inh – qHTS for Inhibitors of phosphatidylinositol 5-phosphate 4-kinase (PI5P4K). Phosphatidylinositol 5-phosphate 4-kinase type-2 alpha (Homo sapiens), P48426. PI5P4Kalpha enzyme, ADP-Glo luminescence, 60 min; hits give low values. max response, %. 330,000 tested, 1.2% active. AID 652105, 2013; active = max response of -50% or lower; inconclusive = between -30% and -50%; inactive = -30% or higher; also: value at the top dose of about 77 µM; % is scaled to controls: 0 for no effect and ±100 for the full control effect
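Controls without substrate or without enzyme flank wells where PI5P4Kalpha converts substrate using 5 microM ATP (final). Incubation lasts 60 minutes at room temperature; ADP formed is read by ADP-Glo luminescence.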
Pol kappa inh – qHTS for Inhibitors of Polymerase Kappa; DNA polymerase kappa (Homo sapiens), Q9UBT6; purified Pol kappa, fluorescent DNA synthesis assay, 10 min; Potency, µM (series often up to 107 µM), without a hit: at the top dose activity, negative = inhibition, most hits filed as inhibitors; 400,000 tested, 0.53% active; also: potency is read from the fitted curve at half-maximal effect; % is scaled to controls: 0 for no effect and ±100 for the full control effect
Target sequence (Q9UBT6 whole entry, looked up): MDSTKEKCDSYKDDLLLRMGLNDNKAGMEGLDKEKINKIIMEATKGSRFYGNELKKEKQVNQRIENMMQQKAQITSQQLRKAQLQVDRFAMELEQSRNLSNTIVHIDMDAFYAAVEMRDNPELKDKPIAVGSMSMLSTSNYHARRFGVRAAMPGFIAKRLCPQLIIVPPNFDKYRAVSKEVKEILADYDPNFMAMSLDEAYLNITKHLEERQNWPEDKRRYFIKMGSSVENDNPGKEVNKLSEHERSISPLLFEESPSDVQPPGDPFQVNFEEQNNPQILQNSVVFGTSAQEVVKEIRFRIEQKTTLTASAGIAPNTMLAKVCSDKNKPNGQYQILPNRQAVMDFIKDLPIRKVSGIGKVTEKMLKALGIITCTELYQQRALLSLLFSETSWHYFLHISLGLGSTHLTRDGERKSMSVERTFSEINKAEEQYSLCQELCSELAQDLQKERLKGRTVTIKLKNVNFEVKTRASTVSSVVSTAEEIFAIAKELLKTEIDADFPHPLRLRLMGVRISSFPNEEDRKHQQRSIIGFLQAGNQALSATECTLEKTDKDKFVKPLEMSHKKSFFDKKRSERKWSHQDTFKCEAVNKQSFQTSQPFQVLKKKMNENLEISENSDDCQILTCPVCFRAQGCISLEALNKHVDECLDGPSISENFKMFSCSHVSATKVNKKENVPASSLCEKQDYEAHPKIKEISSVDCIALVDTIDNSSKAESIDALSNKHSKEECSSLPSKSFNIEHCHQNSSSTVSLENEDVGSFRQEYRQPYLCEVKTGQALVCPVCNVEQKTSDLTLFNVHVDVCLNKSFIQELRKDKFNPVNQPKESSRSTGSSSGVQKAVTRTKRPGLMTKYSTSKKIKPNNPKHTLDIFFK
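Inhibition of 10 nM Pol kappa is measured by a fluorescent read-out at 0 and 10 min following addition of 50 nM substrate (final), with a 15-min room-temperature compound preincubation.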
Pol beta inh – qHTS Assay for Inhibitors of DNA Polymerase Beta | Pol beta primer extension/strand displacement, fluorescence kinetic | Potency, µM (doses to about 114 µM), inactives show at the top dose activity change, negative = inhibition, hits mostly inhibitors | 340,000 tested, 1.3% active; also: potency is read from the fitted curve at half-maximal effect; % is scaled to controls: 0 for no effect and ±100 for the full control effect
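Reaction started by 50 nM substrate onto compound-treated Pol beta (10 nM, 15 min preincubation, room temperature); plates read at 0 min and 10 min. Normalized concentration-effect data fitted by four-parameter Hill equation.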
Starred values were filed as active, the others as inactive; [ ] = another dose, or the depositor's remark. Unless noted, calls follow the shape of the dose curve; as a rule, active = well fitted curve in the direction sought with a large enough effect; inconclusive = small, poorly fitted or top-dose-only effect, or another doubt; inactive = no such curve, though single readings can be large; an effect the other way counts as inactive or inconclusive.

For CN(C)C(=O)NC1CCCCCCC1 the results were Pol kappa inh 12%[60.1 µM].
Screening O=C(O[C@@H]1Cc2c(O)cc(O)cc2OC1c1ccc(O)c(O)c1)c1cc(O)c(O)c(O)c1 (stereo partly specified) returned Pol kappa inh 0.18µM*.
`Nc1ccc(/C=C2\C=Cc3ccccc32)cc1` gave Pol iota inh 10% and Pol kappa inh -8%.
For COc1cccc(CCNC(=O)c2c(O)nc3ccccn3c2=O)c1 the results were Pol iota inh 23%, Pol eta inh -12%, Pol kappa inh 4% and Pol beta inh -2%.
`CCOC(=O)CSc1nc2sc(C(=O)O)c(C)c2c(=O)[nH]1` gave Pol iota inh 14%, WRN helicase inh 0%, Pol eta inh -20%, PI5P4K alpha inh -76*, Pol kappa inh 2% and Pol beta inh -1%.
Screening Cc1cccc(NC(=O)C2CCC(CNS(=O)(=O)c3ccc4c(c3)CCCC(=O)N4)CC2)c1C (stereo unspecified) returned Pol iota inh -10%, Pol eta inh -27%, Pol kappa inh -33% and Pol beta inh -2%.
For OCC1O[C@H]([S-])[C@H](O)[C@@H](O)[C@@H]1O.[Au+] (stereo partly specified) the results were Pol kappa inh 5.3µM*.
For O=C(N=NC(=O)c1ccco1)c1ccc2c(O)n(N3C(=O)c4ccccc4C3=O)c(O)c2c1 the results were Pol iota inh -13%, WRN helicase inh -11%, Pol eta inh inconclusive, PI5P4K alpha inh -8, Pol kappa inh -15% and Pol beta inh 45µM*.
`O=C1C(=O)c2cccnc2-c2ncccc21` gave WRN helicase inh 18µM* and PI5P4K alpha inh -22.
For Cc1ccc2nc(-c3ccc(SCC(=O)Nc4ccc5c(c4)OCCO5)nc3)[nH]c2c1 the results were Pol iota inh inconclusive, WRN helicase inh 0%, Pol eta inh inconclusive, PI5P4K alpha inh -15, Pol kappa inh -30% and Pol beta inh 14µM*.
CCOc1ccccc1NC(=O)CSc1nccn1Cc1ccc(F)cc1 was read as Pol iota inh 4%, Pol eta inh -24%, Pol kappa inh -5%[60.1 µM] and Pol beta inh 1%.
CC(=O)N=c1n(C)c2ccccc2n1CCOc1ccccc1 was read as Pol iota inh 17%, WRN helicase inh 12%, Pol eta inh -7%, PI5P4K alpha inh -8, Pol kappa inh -3% and Pol beta inh 25%.
Screening C#CCOCCOCCOCCNc1nc(N2CCN(C(=O)CCCCCCCCCCNC(=O)[C@H](CCCCN)n3cc(C)nn3)CC2)nc(N2CCN(C(=O)CCCCCCCCCCNC(=O)[C@H](CCCCN)n3cc(CCCC(=O)O)nn3)CC2)n1 returned Pol iota inh inconclusive, WRN helicase inh 17%, Pol eta inh -25%, PI5P4K alpha inh -54* and Pol kappa inh 5%.
COCCCN1C(=O)C(CC(=O)NCCCN(C)C)CC(C(=O)N(C(C)C)C(C)C)=C1C (stereo unspecified) was read as WRN helicase inh -7% and PI5P4K alpha inh -2.
Cc1ccc(C2NC(=S)N3C(c4ccc(C)cc4)NC(=S)N23)cc1 (stereo unspecified) was read as WRN helicase inh -2%, Pol eta inh -10% and PI5P4K alpha inh -79*.
Screening CC(C=CC(O)=C1C(=O)CNC1=O)=C[C@@H](C)C1OC2(C)OC(C(=O)C3O[C@@]32C)C1C (stereo partly specified) returned WRN helicase inh 0% and PI5P4K alpha inh -1.
COc1cc(C2C(=O)N(C3CCC(C)CC3)CC(=O)N2CCc2ccc(Cl)cc2)ccc1OC(C)C (stereo unspecified) was read as Pol iota inh 10%, Pol eta inh 3%, Pol kappa inh -3%[60.1 µM] and Pol beta inh 1%.
`CCOC(=O)c1cc(C(=O)NC(C)c2ccccc2)c(C)[nH]c1=O` (stereo unspecified) gave Pol iota inh 0%, WRN helicase inh 9%, Pol eta inh -3%, PI5P4K alpha inh -11, Pol kappa inh 0% and Pol beta inh 36%.
`O=c1cc(O)n(-c2ccccc2)c(=S)[nH]1` gave Pol iota inh inconclusive, WRN helicase inh -32%, Pol eta inh -2%, PI5P4K alpha inh inconclusive, Pol kappa inh 2% and Pol beta inh 22%.
Screening Oc1ccc(Cl)cc1/C=N/c1nccs1 returned Pol iota inh 9%, WRN helicase inh 5%, Pol eta inh -13%, Pol kappa inh -8% and Pol beta inh -1%.
`COc1cc(N)c(C(=O)c2nccc3cc(OC)c(OC)cc23)cc1OC` gave Pol iota inh 234%, WRN helicase inh -31%, Pol eta inh 11%, PI5P4K alpha inh 3, Pol kappa inh 3% and Pol beta inh 44%.
For O=C(Cn1sc2ccccc2c1=O)Nc1ccc(Br)cc1 the results were WRN helicase inh -5%, Pol eta inh -8% and PI5P4K alpha inh -83*.
CN(C)c1ccc(/C=C2\CCC/C(=C\c3ccccc3)C2=O)cc1 was read as Pol iota inh inconclusive, WRN helicase inh 50µM*, Pol eta inh inconclusive, PI5P4K alpha inh 25, Pol kappa inh 1% and Pol beta inh 0%.
`O=[N+]([O-])c1ccccc1S(=O)(=O)N1CCSCC1` gave Pol iota inh 17%, WRN helicase inh 4%, Pol eta inh 89µM*, PI5P4K alpha inh 2 and Pol kappa inh 2%.

Screens as filed in PubChem BioAssay.
